Source: the supplement of paper PMC8728848
This is one part of a sample in which the strongest signals are shown more often than they occur.

Legend:
Experiment in all cases: glycan array binding signal (z-score within array); higher = stronger binding
Details in all cases: glycan notation: IUPAC condensed, linker removed
Fuc(a1-2)Gal(b1-3)GalNAc = molecular target: Fuc(a1-2)Gal(b1-3)GalNAc
How it was run: (§1)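 Glycan array data were curated from 3228 arrays in the Consortium for Functional Glycomics database and kept only where the protein sequence was available. Glycan names were converted to IUPAC-condensed notation, and columns mapping to the same glycan were averaged. The binding signal is a within-array Z-score, averaged across arrays of the same protein sequence at different concentrations or buffers and across linkers. Negative Z-scores can be read as non-binding.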

[1] = molecular target: Fuc(a1-2)Gal(b1-3)GlcNAc(b1-3)[Fuc(a1-2)Gal(b1-3)GlcNAc(b1-6)]GalNAc
How it was run: as §1

[2] = molecular target: Fuc(a1-2)Gal(b1-3)[Fuc(a1-4)]GlcNAc(b1-3)[Fuc(a1-3)[Gal(b1-4)]GlcNAc(b1-6)]Gal(b1-4)Glc
How it was run: as §1

[3] = molecular target: Fuc(a1-2)Gal(b1-4)GlcNAc(b1-2)Man(a1-3)[Fuc(a1-2)Gal(b1-4)GlcNAc(b1-2)Man(a1-6)]Man(b1-4)GlcNAc(b1-4)GlcNAc
How it was run: as §1

[4] = molecular target: Fuc(a1-2)Gal(b1-4)GlcNAc(b1-3)Gal(b1-4)GlcNAc(b1-3)Gal(b1-4)GlcNAc
How it was run: as §1

[5] = molecular target: Fuc(a1-2)Gal(b1-4)[Fuc(a1-3)]GlcNAc(b1-2)[Fuc(a1-2)Gal(b1-4)[Fuc(a1-3)]GlcNAc(b1-4)]Man(a1-3)[Fuc(a1-2)Gal(b1-4)[Fuc(a1-3)]GlcNAc(b1-2)Man(a1-6)]Man(b1-4)GlcNAc(b1-4)GlcNAc
How it was run: as §1

[6] = molecular target: Fuc(a1-2)[Gal(a1-3)]Gal(b1-4)GlcNAc(b1-2)Man(a1-3)[Fuc(a1-2)[Gal(a1-3)]Gal(b1-4)GlcNAc(b1-2)Man(a1-6)]Man(b1-4)GlcNAc(b1-4)GlcNAc
How it was run: as §1

[7] = molecular target: Fuc(a1-2)[Gal(a1-3)]Gal(b1-4)GlcNAc(b1-2)Man(a1-3)[Fuc(a1-2)[Gal(a1-3)]Gal(b1-4)GlcNAc(b1-2)Man(a1-6)]Man(b1-4)GlcNAc(b1-4)[Fuc(a1-6)]GlcNAc
How it was run: as §1

[8] = molecular target: Fuc(a1-2)[GalNAc(a1-3)]Gal(b1-3)GlcNAc
How it was run: as §1

[9] = molecular target: Fuc(a1-2)[GalNAc(a1-3)]Gal(b1-3)GlcNAc(b1-2)Man(a1-3)[Fuc(a1-2)[GalNAc(a1-3)]Gal(b1-3)GlcNAc(b1-2)Man(a1-6)]Man(b1-4)GlcNAc(b1-4)GlcNAc
How it was run: as §1

[10] = molecular target: Fuc(a1-2)[GalNAc(a1-3)]Gal(b1-3)GlcNAc(b1-2)Man(a1-3)[Fuc(a1-2)[GalNAc(a1-3)]Gal(b1-3)GlcNAc(b1-2)Man(a1-6)]Man(b1-4)GlcNAc(b1-4)[Fuc(a1-6)]GlcNAc
How it was run: as §1

[11] = molecular target: Fuc(a1-2)[GalNAc(a1-3)]Gal(b1-4)[Fuc(a1-3)]GlcNAc(b1-3)GalNAc
How it was run: as §1

[12] = molecular target: Fuc(a1-3)[GalNAc(b1-4)]GlcNAc
How it was run: as §1

Gal(a1-3)Gal = molecular target: Gal(a1-3)Gal
How it was run: as §1

Gal(a1-4)Gal(b1-4)Glc = molecular target: Gal(a1-4)Gal(b1-4)Glc
How it was run: as §1

[13] = molecular target: Gal(a1-4)Gal(b1-4)GlcNAc(b1-2)Man(a1-3)[Gal(a1-4)Gal(b1-4)GlcNAc(b1-2)Man(a1-6)]Man(b1-4)GlcNAc(b1-4)GlcNAc
How it was run: as §1

Gal(b1-3)Gal = molecular target: Gal(b1-3)Gal
How it was run: as §1

Gal(b1-3)GlcNAc = molecular target: Gal(b1-3)GlcNAc
How it was run: as §1

[14] = molecular target: Gal(b1-3)GlcNAc(b1-3)Gal(b1-4)GlcNAc(b1-2)Man(a1-3)[Gal(b1-3)GlcNAc(b1-3)Gal(b1-4)GlcNAc(b1-2)Man(a1-6)]Man(b1-4)GlcNAc(b1-4)GlcNAc
How it was run: as §1

[15] = molecular target: Gal(b1-3)[Fuc(a1-4)]GlcNAc(b1-2)Man(a1-3)[Gal(b1-3)[Fuc(a1-4)]GlcNAc(b1-2)Man(a1-6)]Man(b1-4)GlcNAc(b1-4)[Fuc(a1-6)]GlcNAc
How it was run: as §1

[16] = molecular target: Gal(b1-3)[Neu5Ac(b2-6)]GalNAc
How it was run: as §1

[17] = molecular target: Gal(b1-4)GlcNAc(b1-2)Man(a1-6)[Man(a1-3)]Man(b1-4)GlcNAc(b1-4)GlcNAc
How it was run: as §1

[18] = molecular target: Gal(b1-4)GlcNAc(b1-2)[Gal(b1-4)GlcNAc(b1-4)]Man(a1-3)[Gal(b1-4)GlcNAc(b1-2)Man(a1-6)]Man(b1-4)GlcNAc(b1-4)GlcNAc
How it was run: as §1

[19] = molecular target: Gal(b1-4)GlcNAc(b1-2)[Gal(b1-4)GlcNAc(b1-6)]Man(a1-6)[Gal(b1-4)GlcNAc(b1-2)Man(a1-3)]Man(b1-4)GlcNAc(b1-4)GlcNAc
How it was run: as §1

[20] = molecular target: Gal(b1-4)GlcNAc(b1-3)Gal(b1-3)GalNAc
How it was run: as §1

[21] = molecular target: Gal(b1-4)GlcNAc(b1-3)Gal(b1-4)GlcNAc(b1-3)Gal(b1-4)GlcNAc(b1-3)Gal(b1-4)GlcNAc(b1-3)Gal(b1-4)GlcNAc(b1-2)[Gal(b1-4)GlcNAc(b1-3)Gal(b1-4)GlcNAc(b1-3)Gal(b1-4)GlcNAc(b1-3)Gal(b1-4)GlcNAc(b1-3)Gal(b1-4)GlcNAc(b1-6)]Man(a1-6)[Gal(b1-4)GlcNAc(b1-3)Gal(b1-4)GlcNAc(b1-3)Gal(b1-4)GlcNAc(b1-3)Gal(b1-4)GlcNAc(b1-3)Gal(b1-4)GlcNAc(b1-2)Man(a1-3)]Man(b1-4)GlcNAc(b1-4)[Fuc(a1-6)]GlcNAc
How it was run: as §1

[22] = molecular target: Gal(b1-4)GlcNAc(b1-6)Gal(b1-4)GlcNAc
How it was run: as §1

Gal(b1-4)GlcNAc6P = molecular target: Gal(b1-4)GlcNAc6P
How it was run: as §1

Gal3S(b1-4)GlcNAc = molecular target: Gal3S(b1-4)GlcNAc
How it was run: as §1

Gal4S6S(b1-4)GlcNAc = molecular target: Gal4S6S(b1-4)GlcNAc
How it was run: as §1

B1: PX15618B-bfa-464-25-464 (Bacteroides fragilis) (protein)
chain: DQEPPLYVNENDIFTSPTRIEATLNGLYAAIKNTGTKSLMGGKSYLVFDNRGDDVINISNNLVTLFNTYNMNVGITDAENADTWTYAYLAINKVNTFLQSLEGAREVAGENYDRYVQEAKFVRALAYYYLNNLYPTPYSVNPDAKSVPLRLTAEAGTENNNMPRSTVKQIYEHILSDLENISALDTEVNTYTGVTHATQAAANMLKMRVYMAMNEWDKAITAGELVTGYSLPEDVTLIYKAPYFSQESIFSLPMADTNIPNTQQSLAEYYYDGKIMLIDTKSGIMSKPDYSLATDKRIIAFKGEKDLLMKFTDAKTKLQWVPIFRYAETLLDLAECYANKAGGEATAKSLLKQVRGRSVDAATDPLNIDNLSGDALKEAIYNEKRLEFIGEGIRGIDIMRRGEHFIKVGENETINVGPSDEKYTWPIPQVELLLNKDINK
Fuc(a1-2)Gal(b1-3)GalNAc
  glycan array binding signal (z-score): -0.355
[1]
  glycan array binding signal (z-score): 1.41
[2]
  glycan array binding signal (z-score): -0.516
[3]
  glycan array binding signal (z-score): 8.2
[4]
  glycan array binding signal (z-score): 0.251
[5]
  glycan array binding signal (z-score): 4.25
[6]
  glycan array binding signal (z-score): 1.41
[7]
  glycan array binding signal (z-score): -0.101
[8]
  glycan array binding signal (z-score): -0.308
[9]
  glycan array binding signal (z-score): 0.241
[10]
  glycan array binding signal (z-score): 0.028
[11]
  glycan array binding signal (z-score): 0.311
[12]
  glycan array binding signal (z-score): 1.31
Gal(a1-3)Gal
  glycan array binding signal (z-score): 0.348
Gal(a1-4)Gal(b1-4)Glc
  glycan array binding signal (z-score): 0.822
[13]
  glycan array binding signal (z-score): -0.514
Gal(b1-3)Gal
  glycan array binding signal (z-score): 0.33
Gal(b1-3)GlcNAc
  glycan array binding signal (z-score): 1.37
[14]
  glycan array binding signal (z-score): -0.678
[15]
  glycan array binding signal (z-score): 0.153
[16]
  glycan array binding signal (z-score): -0.017
[17]
  glycan array binding signal (z-score): 0.248
[18]
  glycan array binding signal (z-score): 0.511
[19]
  glycan array binding signal (z-score): 2.66
[20]
  glycan array binding signal (z-score): -0.13
[21]
  glycan array binding signal (z-score): 19.3
[22]
  glycan array binding signal (z-score): 0.086
Gal(b1-4)GlcNAc6P
  glycan array binding signal (z-score): -0.626
Gal3S(b1-4)GlcNAc
  glycan array binding signal (z-score): -0.305
Gal4S6S(b1-4)GlcNAc
  glycan array binding signal (z-score): -0.852
